# Values joined by “and” are separate entries in the source; they are usually repeats but may differ in a detail not shown here. Identical values can stand only once. Screen size: about 16,000 compounds; about 2,600 (16%) were called active. About 20% were inconclusive and are not listed. Calls come from the whole dose curve; as a rule, active = well fitted curve in the direction sought with a large enough effect; inconclusive = small, poorly fitted or top-dose-only effect, or effect the other way; inactive = no such curve, though single readings can be large or run the other way. The entries come from a sample that favours actives as a whole.
# Biological target: Cytochrome P450 2D6 (Homo sapiens) (UniProt P10635)
# Test: Cytochrome panel assay with activity outcomes
# Details: recombinant CYP, pro-luciferin dealkylation, luminescence, p450-cyp2d6; series mostly up to 57.1 µM; activity, negative = inhibition: at the top concentration
# Method: The P450 gene superfamily is involved in the metabolism and clearance of xenobiotics. This assay used various human CYP P450 isozymes to measure the dealkylation of various pro-luciferin substrates to luciferin. The luciferin is then measured by luminescence after the addition of a luciferase detection reagent. Pro-luciferin substrate concentration in the assay was equal to its KM for its CYP P450 isozyme. Inhibitors and some substrates limit the production of luciferin, and decrease measured luminescence.
# NCGC Assay Protocol Summary:
# 1, Reagent, 2 uL, Isozyme and Pro-Luciferin
# 2, Library compounds, 23 nl, 40 uM to 0.24 nM dilution series
# 3, Controls, 23 nl, Isozyme specific inhibitor
# 4, Reagent, 2 uL, NADPH regeneration solution
# 5, Incubation time, 60 min, Isozyme specific temperature
# 6, Reagent, 4ul, Detection reagent
# 7, Incubation time, 20 min, Isozyme specific temperature
# 8, Detection, 1 sec, ViewLux luminescent read
# The luciferase-based P450-GloTM Screening Systems were obtained from Promega (Madison, WI) for CYP 1A2 (V9770), CYP 2C9 (V9790), CYP2 C19 (V9880), CYP 2D6 (V9890), and CYP 3A4 Luciferin-PPXE (V9910) and were adapted for 1,536-well microplates and an automated protocol. The control compounds furafylline for 1A2 (F124), sulfaphenazole for CYP 2C9 (S0758), ketoconazole for CYP 2C19 (K1003), quinidine for 2D6 (Q3625), and ketoconazole for 3A4 (K1003) were purchased from Sigma Aldrich (St. Louis, MO). Recombinant P450 enzymes were obtained from baculovirus constructs expressed in insect cells (BD/Gentest).
# Medium-binding white solid Kalypsys plates used. Mixtures kept on ice. 1A2: 10 nM 1A2, 100 uM Luc-ME, 100 mM KPO4; 2C9: 10 nM 2C9, 100 uM Luc-H, 25 mM KPO4; 2C19: 5 nM 2C19, 10 uM Luc-H EGE, 50 mM KPO4; 2D6: 5 nM 2D6, 30 uM Luc-ME EGE, 100 mM KPO4; 3A4: 10 nM, 25 uM Luc-PPXE. All amounts are reflected in their final concentration, working concentration is 2x.
# NADPH regeneration solution: 1.3 mM NADP+, 3.3 mM glucose-6-phosphate, 3.3 mM MgCl2, 0.4 U/mL glucose-6-phosphate dehydrogenase for all isozymes, 200 mM KPO4 for 3A4. Mixture prepared at RT but kept on ice during automated run.
# RT incubation in auxilliary plate hotel for 1A2, 2D6, and 3A4; 37C for 2C9 and 2C19.
# Keywords: P450, CYP1A2, CYP2C19, CYP2C9, CYP2D6, CYP3A4, Luciferase, MLSMR, MLSCN, NIH Roadmap, qHTS, NCGC
# % is set by controls: 0 for no effect and ±100 for the full control effect.
# Cytochrome P450 2D6 (Homo sapiens), sequence (P10635 whole entry, looked up): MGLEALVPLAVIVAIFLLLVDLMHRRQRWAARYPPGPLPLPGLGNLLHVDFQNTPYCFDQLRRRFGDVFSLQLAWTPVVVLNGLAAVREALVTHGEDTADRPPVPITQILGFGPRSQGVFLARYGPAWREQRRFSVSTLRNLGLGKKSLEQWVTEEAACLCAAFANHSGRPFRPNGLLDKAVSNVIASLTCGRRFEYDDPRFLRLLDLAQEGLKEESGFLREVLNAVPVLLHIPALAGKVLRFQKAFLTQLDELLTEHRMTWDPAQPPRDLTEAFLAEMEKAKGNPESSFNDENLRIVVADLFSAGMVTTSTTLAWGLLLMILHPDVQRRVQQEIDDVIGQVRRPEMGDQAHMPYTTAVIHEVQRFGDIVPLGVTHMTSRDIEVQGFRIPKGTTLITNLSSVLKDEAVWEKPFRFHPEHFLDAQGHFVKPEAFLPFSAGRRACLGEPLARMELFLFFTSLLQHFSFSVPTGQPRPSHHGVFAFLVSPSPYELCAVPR
Structure (SMILES),AC50,"activity, negative = inhibition"
N[C@H](Cn1ccc(=O)[nH]c1=O)C(=O)O,3.98 µM (active),
C[C@@]12CC[C@@H]3[C@@H](CC[C@H]4C[C@@H](O)CC[C@]43C)[C@H]1CC[C@@H]2c1cc(C(F)(F)F)n[nH]1,,-7.84% [at 11.4 µM] (inactive)
CN1[C@@H]2CC[C@H]1CC(OC(=O)c1cc(Cl)cc(Cl)c1)C2 (some centres undefined),0.00794 µM (active),
O=C(Cc1ccc(Cl)c(Cl)c1)N1CCCC[C@H]1CN1CCCC1,7.94 µM (active) and 2.51 µM (active),
C[C@H](CC(C#N)(c1ccccc1)c1ccccc1)N1CCCCC1,2.51 µM (active),
O=NN(Cc1ccc(Cl)cc1)[C@@H](C(=O)O)c1ccccc1,,6.33% [at 11.4 µM] (inactive)
S=C(Nc1ccc(Cl)cc1)NC1CC2CCCC(C1)N2C1CCCC1 (centres undefined),0.501 µM (active),
O=C(O)CNC(=O)[C@@H](CS)Cc1ccccc1,,8.35% (inactive)
CCCCn1c(O)c(C(CC)=Nc2ccc(OC)cc2OC)c(=O)[nH]c1=O,12.6 µM (active),
c1csc(CN2CCCC3(CCNCC3)C2)n1,,-11.9% (inactive)
CNC[C@H](O)c1ccc(O)cc1,,2.97% [at 25.6 µM] (inactive)
C/C(=N\OC(=O)NC(C)C)c1sc(-c2ccccc2)nc1C,,-28.9% (inactive)
CN(C(=O)Cc1ccc(Cl)c(Cl)c1)[C@@H](CN1CCCC1)c1cccc(OCC(=O)O)c1,,0.96% (inactive)
CNC[C@H](O)c1ccc(OC(=O)C(C)(C)C)c(OC(=O)C(C)(C)C)c1,,-6.95% [at 25.6 µM] (inactive)
COc1cc2c3cc1Oc1c(O)c(OC)cc4c1[C@@H](Cc1ccc(cc1)Oc1cc(ccc1O)C[C@H]3N(C)CC2)N(C)CC4,,0.972% [at 11.4 µM] (inactive)
C[C@]1(O)CC[C@H]2[C@@H]3[C@@H](O)CC4=CC(=O)CC[C@@]4(C)[C@H]3CC[C@]21C,,10.5% [at 11.4 µM] (inactive)
CCC(=O)O[C@H]1CC[C@H]2[C@@H]3CCC4=CC(=O)CC[C@]4(C)[C@H]3CC[C@]12C,,-8.4% [at 25.6 µM] (inactive)
O=C(Oc1ccccc1)N1CCC2(CCN(Cc3nccs3)CC2)CC1,,3.3% (inactive)
c1ccc(N2CCCC3(CCNCC3)C2)cc1,7.94 µM (active),
CC(C)[C@@]1(NC(=O)[C@@H]2C[C@H]3c4cccc5[nH]cc(c45)C[C@@H]3N(C)C2)O[C@]2(O)[C@H]3CCCN3C(=O)[C@H](Cc3ccccc3)N2C1=O,,-17.6% [at 25.6 µM] (inactive)
Brc1c(NC2=NCCN2)ccc2nccnc12,,-11.4% (inactive)
O=C(O)Cc1ccc([N+](=O)[O-])cc1[N+](=O)[O-],,5.45% [at 11.4 µM] (inactive)

Structure (SMILES),AC50,"activity, negative = inhibition"
NCC1(CC(=O)O)CCCCC1,inactive,
Cc1cc(C)cc(NC(=S)NC2CC3CCC(C2)N3Cc2ccco2)c1 (centres undefined),17.8 µM (active),
CCC(=O)O[C@@](Cc1ccccc1)(c1ccccc1)[C@@H](C)CN(C)C,7.94 µM (active),
O=C(c1cc2cc3ccc(Cl)cc3nc2o1)N1CCC2(CC1)OCCO2,,-14.3% (inactive)
CCCCCCN=Cc1c(O)n(C)c(=O)n(C)c1=O,,-19% (inactive)
COC(=O)C1(C)C=C2C(=C(C)C(=O)C2C)CN1 (centres undefined),,-5.73% (inactive)
O=C(Oc1ccccc1)N1CCC2(CC1)CN(Cc1ccncc1)C2,,-16.1% (inactive)
Cn1c(=O)c2[nH]cnc2n(C)c1=O.[CH2-][C@H](Cc1cccc2cc(C(=O)O)c(=O)oc12)OC.[Hg].[OH-],,10.9% [at 11.4 µM] (inactive)
Cc1nc(N)sc1CCN,,-0.208% (inactive)
Cc1ccc2c(c1)C1CN(C)CCC1N2C(=O)Nc1cccc(Cl)c1 (centres undefined),1 µM (active),
CC(C)Oc1cc(-n2c(=S)[nH]c3ccccc3c2=O)c(Cl)cc1Cl,,-18.2% (inactive)
C[C@@H](N)Cn1ccc2cc(F)c(Cl)cc21,,-5.27% (inactive)
CCC(CC)C(=O)NC1CCSC1=O (centres undefined),,0.616% (inactive)
C(=C/c1ccccc1)/CN1CCN(CCOC(c2ccccc2)c2ccccc2)CC1,5.01 µM (active),
N#Cc1ccc(CN2CC[C@@]3(CCCNC3)C2)cc1,,-9.13% (inactive)
O=c1cc(-c2ccc(O)cc2)oc2cc(O)cc(O)c12,,5.24% (inactive)
O[C@@H]1[C@@H]2c3cc4c(cc3CN3CCC(=C[C@@H]1O)[C@H]23)OCO4,3.98 µM (active),
CC(C)CN1CCC2(CC1)CCN(S(C)(=O)=O)CC2,0.794 µM (active),
CN1C(=O)c2ccccc2Sc2ccc(C(=O)N3CCC4(CC3)OCCO4)cc21,,13.9% (inactive)
CCOC(=O)c1cncn1[C@H](C)c1ccccc1,,-4.57% (inactive)
NC(=O)CN1C[C@@H](O)CC1=O,,1.68% (inactive)
C=CCN1C(=O)c2ccccc2Sc2ccc(C(=O)N3CCC4(CC3)OCCO4)cc21,,-5.85% (inactive)

# Reference: PubChem BioAssay AID1851 (National Center for Advancing Translational Sciences (NCATS), 2009)
